Data from paper PMC7862700, “An all-to-all approach to the identification of sequence-specific readers for epigenetic DNA modifications on cytosine”.

Key:
Test in all cases: DAPPL (digital affinity profiling via proximity ligation, sequencing); 10 mM Tris-HCl pH 7.5, 50 mM NaCl, 1 mM DTT, 4% glycerol, room temperature, 30 min; GST-TFs on glutathione beads, 16-mer random dsDNA library, 0.1% formaldehyde crosslink after washing; high values mean tight binding
Details in all cases: protein: recombinant; tags: N-terminal GST; dsDNA, one strand shown
FEV = target: T1, FEV (Homo sapiens, UniProt Q99581 1-238)
T1 sequence: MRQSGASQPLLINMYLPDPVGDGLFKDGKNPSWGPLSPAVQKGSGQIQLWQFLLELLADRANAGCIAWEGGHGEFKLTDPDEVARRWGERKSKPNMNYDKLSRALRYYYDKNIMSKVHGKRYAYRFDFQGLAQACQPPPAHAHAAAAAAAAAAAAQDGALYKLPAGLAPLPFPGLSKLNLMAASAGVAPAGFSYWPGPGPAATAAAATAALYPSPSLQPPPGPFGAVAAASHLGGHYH
In short: (§1)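 Yeast served to express human transcription factors as GST fusions, which were then captured on glutathione beads and labelled with DNA barcodes. Pooled with a tag-only sample, they were incubated with 200 nmole of a 16-mer random double-stranded DNA library for 30 min at room temperature in Tris/NaCl/DTT/glycerol buffer, washed, crosslinked with 0.1% formaldehyde, ligated by proximity, amplified by PCR and sequenced. Dividing each hexamer's read frequency for a factor by its frequency for the tag-only sample gives the binding signal.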

ETV5 = ETV5 (Homo sapiens, UniProt P41161 1-510)
Sequence of ETV5 (P41161 whole entry): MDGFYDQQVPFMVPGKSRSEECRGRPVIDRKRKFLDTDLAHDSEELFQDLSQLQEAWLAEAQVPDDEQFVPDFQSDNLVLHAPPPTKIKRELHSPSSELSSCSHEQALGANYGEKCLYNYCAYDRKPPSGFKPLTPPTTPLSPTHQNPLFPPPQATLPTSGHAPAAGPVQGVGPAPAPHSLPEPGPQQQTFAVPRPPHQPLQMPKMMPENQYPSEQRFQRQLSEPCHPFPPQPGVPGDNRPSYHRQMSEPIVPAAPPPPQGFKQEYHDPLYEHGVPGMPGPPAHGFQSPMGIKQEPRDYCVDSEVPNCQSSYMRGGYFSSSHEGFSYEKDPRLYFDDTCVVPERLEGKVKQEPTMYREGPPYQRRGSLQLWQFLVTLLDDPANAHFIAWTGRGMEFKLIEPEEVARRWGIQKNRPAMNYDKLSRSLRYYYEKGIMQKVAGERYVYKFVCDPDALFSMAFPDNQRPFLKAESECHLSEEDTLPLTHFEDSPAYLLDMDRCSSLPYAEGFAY
In short: as §1

SPIC = target: T2, SPIC (Homo sapiens, UniProt Q8N5J4 1-248)
T2 sequence: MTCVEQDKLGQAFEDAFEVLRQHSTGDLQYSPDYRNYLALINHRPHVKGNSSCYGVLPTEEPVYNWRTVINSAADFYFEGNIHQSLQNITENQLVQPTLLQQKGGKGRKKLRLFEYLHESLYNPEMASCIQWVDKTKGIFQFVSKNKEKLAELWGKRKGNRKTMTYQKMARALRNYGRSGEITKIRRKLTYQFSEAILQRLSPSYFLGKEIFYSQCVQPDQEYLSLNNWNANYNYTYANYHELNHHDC
In short: as §1

ELF4 = ELF4 (Homo sapiens, UniProt Q99607 1-663)
Sequence of ELF4 (Q99607 whole entry): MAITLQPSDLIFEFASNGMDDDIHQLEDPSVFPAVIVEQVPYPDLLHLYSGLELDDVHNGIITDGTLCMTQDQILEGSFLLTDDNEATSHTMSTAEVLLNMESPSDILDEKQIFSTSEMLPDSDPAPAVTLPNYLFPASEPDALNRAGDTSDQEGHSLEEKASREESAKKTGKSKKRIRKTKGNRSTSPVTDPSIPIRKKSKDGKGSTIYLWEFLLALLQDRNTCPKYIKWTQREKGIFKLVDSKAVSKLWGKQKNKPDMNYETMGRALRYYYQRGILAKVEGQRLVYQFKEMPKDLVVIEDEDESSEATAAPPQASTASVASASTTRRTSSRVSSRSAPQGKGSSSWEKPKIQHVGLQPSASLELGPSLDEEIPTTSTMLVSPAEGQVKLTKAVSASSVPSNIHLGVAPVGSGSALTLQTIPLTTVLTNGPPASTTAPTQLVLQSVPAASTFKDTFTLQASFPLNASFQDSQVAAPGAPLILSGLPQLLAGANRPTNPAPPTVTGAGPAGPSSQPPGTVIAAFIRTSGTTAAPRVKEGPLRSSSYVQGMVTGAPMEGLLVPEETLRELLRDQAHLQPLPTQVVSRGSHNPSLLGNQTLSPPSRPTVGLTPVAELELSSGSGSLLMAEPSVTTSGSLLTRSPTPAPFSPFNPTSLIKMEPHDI
In short: as §1

ELK4 = target: T3, ELK4 (Homo sapiens, UniProt P28324-2 1-405)
T3 sequence: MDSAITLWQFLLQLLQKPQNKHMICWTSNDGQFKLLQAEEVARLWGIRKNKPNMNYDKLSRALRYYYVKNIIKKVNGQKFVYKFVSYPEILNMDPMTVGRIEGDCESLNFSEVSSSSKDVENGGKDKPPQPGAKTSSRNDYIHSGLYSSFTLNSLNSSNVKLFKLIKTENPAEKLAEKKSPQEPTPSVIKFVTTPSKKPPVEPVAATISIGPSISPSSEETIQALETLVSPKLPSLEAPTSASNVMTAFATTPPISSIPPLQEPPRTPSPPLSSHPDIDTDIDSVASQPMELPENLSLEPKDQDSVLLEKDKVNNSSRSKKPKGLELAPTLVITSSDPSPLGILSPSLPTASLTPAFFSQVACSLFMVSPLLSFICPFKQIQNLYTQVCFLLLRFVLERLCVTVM
In short: as §1

ETV2 = target: T4, ETV2 (Homo sapiens, UniProt O00321 1-342)
T4 sequence: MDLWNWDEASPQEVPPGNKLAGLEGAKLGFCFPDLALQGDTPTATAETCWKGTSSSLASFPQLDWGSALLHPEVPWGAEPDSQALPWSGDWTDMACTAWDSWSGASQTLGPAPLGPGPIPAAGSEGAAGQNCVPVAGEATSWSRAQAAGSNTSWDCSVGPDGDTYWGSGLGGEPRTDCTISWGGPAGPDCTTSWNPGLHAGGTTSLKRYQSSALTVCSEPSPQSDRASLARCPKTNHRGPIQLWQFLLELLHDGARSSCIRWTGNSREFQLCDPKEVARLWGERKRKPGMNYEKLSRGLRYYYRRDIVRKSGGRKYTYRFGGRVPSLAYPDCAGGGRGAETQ
In short: as §1

ELF3 = target: T5, ELF3 (Homo sapiens, UniProt P78545 1-371)
T5 sequence: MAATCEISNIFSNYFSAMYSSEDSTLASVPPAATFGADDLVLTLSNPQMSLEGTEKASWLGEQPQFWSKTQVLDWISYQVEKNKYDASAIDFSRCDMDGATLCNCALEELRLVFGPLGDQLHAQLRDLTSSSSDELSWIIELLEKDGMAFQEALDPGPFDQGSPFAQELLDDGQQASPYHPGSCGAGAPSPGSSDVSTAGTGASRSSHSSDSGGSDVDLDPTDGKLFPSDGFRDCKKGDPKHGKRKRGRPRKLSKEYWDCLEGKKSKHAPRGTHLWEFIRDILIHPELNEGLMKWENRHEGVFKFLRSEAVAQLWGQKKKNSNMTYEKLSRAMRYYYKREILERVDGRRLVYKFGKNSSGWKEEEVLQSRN
In short: as §1

ETV1 = ETV1 (Homo sapiens, UniProt P50549 1-477)
Sequence of ETV1 (P50549 whole entry): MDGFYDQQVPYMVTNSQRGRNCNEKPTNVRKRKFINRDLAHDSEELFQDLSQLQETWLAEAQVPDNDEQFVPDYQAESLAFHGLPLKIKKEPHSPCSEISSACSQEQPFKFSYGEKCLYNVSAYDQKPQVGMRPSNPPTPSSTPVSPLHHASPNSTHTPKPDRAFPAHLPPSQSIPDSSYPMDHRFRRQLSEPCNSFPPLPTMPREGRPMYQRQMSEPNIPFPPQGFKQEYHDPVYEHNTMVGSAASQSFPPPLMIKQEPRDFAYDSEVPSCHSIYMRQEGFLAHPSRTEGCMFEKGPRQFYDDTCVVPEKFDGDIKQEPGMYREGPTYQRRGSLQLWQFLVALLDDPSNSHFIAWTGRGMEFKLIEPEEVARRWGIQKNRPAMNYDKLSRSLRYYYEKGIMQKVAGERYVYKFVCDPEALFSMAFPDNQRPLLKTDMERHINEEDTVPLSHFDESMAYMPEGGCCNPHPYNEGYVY
In short: as §1

ERF = target: T6, ERF (Homo sapiens, UniProt P50548 1-548)
T6 sequence: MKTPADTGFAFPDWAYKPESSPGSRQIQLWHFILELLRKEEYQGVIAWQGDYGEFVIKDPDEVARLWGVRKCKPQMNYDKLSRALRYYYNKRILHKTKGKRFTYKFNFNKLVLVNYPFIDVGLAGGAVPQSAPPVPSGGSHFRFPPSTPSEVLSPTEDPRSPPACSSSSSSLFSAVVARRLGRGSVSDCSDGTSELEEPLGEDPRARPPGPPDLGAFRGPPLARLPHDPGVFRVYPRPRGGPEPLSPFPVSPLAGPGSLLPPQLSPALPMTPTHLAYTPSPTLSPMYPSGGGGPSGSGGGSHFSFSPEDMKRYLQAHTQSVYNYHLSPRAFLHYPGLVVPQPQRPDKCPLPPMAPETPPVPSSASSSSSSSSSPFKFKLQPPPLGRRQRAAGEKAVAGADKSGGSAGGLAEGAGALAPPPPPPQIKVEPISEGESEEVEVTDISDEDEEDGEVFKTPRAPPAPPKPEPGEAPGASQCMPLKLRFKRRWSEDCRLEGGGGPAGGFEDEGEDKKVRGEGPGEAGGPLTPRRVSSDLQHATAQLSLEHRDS
In short: as §1

ETV3L = target: T7, ETV3L (Homo sapiens, UniProt Q6ZN32 1-361)
T7 sequence: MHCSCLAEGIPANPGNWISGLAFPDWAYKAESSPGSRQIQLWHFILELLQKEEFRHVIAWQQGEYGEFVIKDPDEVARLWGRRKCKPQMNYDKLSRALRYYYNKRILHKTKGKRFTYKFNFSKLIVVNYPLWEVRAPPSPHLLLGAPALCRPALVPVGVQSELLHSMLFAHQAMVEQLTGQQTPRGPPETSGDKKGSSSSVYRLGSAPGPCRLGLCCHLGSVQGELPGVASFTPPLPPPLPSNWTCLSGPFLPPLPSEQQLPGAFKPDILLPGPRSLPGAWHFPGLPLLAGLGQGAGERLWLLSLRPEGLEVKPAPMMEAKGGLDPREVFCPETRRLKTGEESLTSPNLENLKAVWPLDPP
In short: as §1

ETS2 = target: T8, ETS2 (Homo sapiens, UniProt P15036 1-469)
T8 sequence: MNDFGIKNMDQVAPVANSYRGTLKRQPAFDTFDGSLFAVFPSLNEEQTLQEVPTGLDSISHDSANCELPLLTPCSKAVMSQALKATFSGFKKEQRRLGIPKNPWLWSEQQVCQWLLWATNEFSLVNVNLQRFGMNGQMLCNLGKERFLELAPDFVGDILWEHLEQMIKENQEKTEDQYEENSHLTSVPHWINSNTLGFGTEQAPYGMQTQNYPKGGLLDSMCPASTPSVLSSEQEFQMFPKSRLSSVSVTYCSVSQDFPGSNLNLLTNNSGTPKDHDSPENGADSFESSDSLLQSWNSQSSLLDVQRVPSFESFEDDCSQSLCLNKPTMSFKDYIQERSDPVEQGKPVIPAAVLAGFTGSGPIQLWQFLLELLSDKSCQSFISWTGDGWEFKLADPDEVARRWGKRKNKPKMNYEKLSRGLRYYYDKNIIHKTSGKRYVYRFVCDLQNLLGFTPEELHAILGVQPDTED
In short: as §1

SPDEF = target: T9, SPDEF (Homo sapiens, UniProt O95238 1-335)
T9 sequence: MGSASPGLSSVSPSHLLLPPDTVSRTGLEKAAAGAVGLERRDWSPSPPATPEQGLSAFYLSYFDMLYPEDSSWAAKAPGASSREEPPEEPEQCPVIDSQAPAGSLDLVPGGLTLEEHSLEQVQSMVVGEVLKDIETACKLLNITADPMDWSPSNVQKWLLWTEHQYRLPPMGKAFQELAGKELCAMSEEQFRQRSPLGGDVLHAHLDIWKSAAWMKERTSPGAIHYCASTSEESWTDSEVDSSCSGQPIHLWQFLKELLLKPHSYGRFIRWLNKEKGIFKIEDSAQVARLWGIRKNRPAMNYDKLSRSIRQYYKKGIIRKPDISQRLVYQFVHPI
In short: as §1

ETV7 = target: T10, ETV7 (Homo sapiens, UniProt Q9Y603 1-341)
T10 sequence: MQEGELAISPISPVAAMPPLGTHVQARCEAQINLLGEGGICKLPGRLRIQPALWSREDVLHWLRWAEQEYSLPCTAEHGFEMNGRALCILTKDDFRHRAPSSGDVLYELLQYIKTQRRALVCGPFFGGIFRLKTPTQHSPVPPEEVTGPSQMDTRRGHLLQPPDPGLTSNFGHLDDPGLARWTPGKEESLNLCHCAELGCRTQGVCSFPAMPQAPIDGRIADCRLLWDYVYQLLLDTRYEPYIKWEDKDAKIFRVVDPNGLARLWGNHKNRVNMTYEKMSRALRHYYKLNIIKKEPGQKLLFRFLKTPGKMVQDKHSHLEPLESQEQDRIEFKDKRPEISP
In short: as §1

ELF5 = target: T11, ELF5 (Homo sapiens, UniProt Q9UKW6-2 1-255)
T11 sequence: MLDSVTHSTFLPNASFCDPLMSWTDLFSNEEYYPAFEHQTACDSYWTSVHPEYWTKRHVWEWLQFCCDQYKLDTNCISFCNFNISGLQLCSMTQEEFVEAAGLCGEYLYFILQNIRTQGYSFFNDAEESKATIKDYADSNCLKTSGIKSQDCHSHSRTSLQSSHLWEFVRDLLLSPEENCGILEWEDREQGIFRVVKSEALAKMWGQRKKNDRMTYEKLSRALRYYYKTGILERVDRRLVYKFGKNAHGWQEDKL
In short: as §1

ETV3 = target: T12, ETV3 (Homo sapiens, UniProt P41162-2 1-143)
T12 sequence: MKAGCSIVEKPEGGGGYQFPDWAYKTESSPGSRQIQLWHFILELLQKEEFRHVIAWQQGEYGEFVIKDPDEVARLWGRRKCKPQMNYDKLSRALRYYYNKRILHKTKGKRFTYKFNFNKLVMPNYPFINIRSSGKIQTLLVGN
In short: as §1

ETV6 = ETV6 (Homo sapiens, UniProt P41212 1-452)
Sequence of ETV6 (P41212 whole entry): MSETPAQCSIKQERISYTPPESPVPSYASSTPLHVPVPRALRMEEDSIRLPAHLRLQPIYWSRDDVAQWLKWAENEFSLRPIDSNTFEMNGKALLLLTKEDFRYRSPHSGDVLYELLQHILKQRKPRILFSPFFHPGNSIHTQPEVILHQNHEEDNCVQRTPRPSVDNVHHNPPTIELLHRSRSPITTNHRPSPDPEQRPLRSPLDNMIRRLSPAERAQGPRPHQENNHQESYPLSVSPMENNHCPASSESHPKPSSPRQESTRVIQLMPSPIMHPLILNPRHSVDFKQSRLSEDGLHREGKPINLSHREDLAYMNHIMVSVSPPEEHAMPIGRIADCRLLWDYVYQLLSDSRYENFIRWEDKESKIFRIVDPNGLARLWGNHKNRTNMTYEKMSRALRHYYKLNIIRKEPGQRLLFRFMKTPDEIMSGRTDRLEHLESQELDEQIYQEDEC
In short: as §1

AACAGG
binding signal (FEV): 1.16 fold enrichment (6-mer frequency, TF over GST control)
binding signal (ETV5): 1.27 fold enrichment (6-mer frequency, TF over GST control)
binding signal (SPIC): 1.15 fold enrichment (6-mer frequency, TF over GST control)
binding signal (ELF4): 1.08 fold enrichment (6-mer frequency, TF over GST control)
binding signal (ELK4): 1.09 fold enrichment (6-mer frequency, TF over GST control)
binding signal (ETV2): 1.03 fold enrichment (6-mer frequency, TF over GST control)
binding signal (ELF3): 1.15 fold enrichment (6-mer frequency, TF over GST control)
binding signal (ETV1): 1.18 fold enrichment (6-mer frequency, TF over GST control)
binding signal (ERF): 1.16 fold enrichment (6-mer frequency, TF over GST control)
binding signal (ETV3L): 1.15 fold enrichment (6-mer frequency, TF over GST control)
binding signal (ETS2): 1.13 fold enrichment (6-mer frequency, TF over GST control)
binding signal (SPDEF): 1.31 fold enrichment (6-mer frequency, TF over GST control)
binding signal (ETV7): 1.15 fold enrichment (6-mer frequency, TF over GST control)
binding signal (ELF5): 1.24 fold enrichment (6-mer frequency, TF over GST control)
binding signal (ETV3): 1.25 fold enrichment (6-mer frequency, TF over GST control)
binding signal (ETV6): 1.29 fold enrichment (6-mer frequency, TF over GST control)

GAAGCG
binding signal (FEV): 1.37 fold enrichment (6-mer frequency, TF over GST control)
binding signal (ETV5): 1.33 fold enrichment (6-mer frequency, TF over GST control)
binding signal (SPIC): 1.27 fold enrichment (6-mer frequency, TF over GST control)
binding signal (ELF4): 1.2 fold enrichment (6-mer frequency, TF over GST control)
binding signal (ELK4): 1.2 fold enrichment (6-mer frequency, TF over GST control)
binding signal (ETV2): 1.19 fold enrichment (6-mer frequency, TF over GST control)
binding signal (ELF3): 1.22 fold enrichment (6-mer frequency, TF over GST control)
binding signal (ETV1): 1.38 fold enrichment (6-mer frequency, TF over GST control)
binding signal (ERF): 1.29 fold enrichment (6-mer frequency, TF over GST control)
binding signal (ETV3L): 1.32 fold enrichment (6-mer frequency, TF over GST control)
binding signal (ETS2): 1.33 fold enrichment (6-mer frequency, TF over GST control)
binding signal (SPDEF): 1.29 fold enrichment (6-mer frequency, TF over GST control)
binding signal (ETV7): 1.36 fold enrichment (6-mer frequency, TF over GST control)
binding signal (ELF5): 1.35 fold enrichment (6-mer frequency, TF over GST control)
binding signal (ETV3): 1.36 fold enrichment (6-mer frequency, TF over GST control)
binding signal (ETV6): 1.43 fold enrichment (6-mer frequency, TF over GST control)
